Test results: PubChem BioAssay AID588763 (NMMLSC, 2011)
Entries with a potency or affinity are not part of this list. A number with no mark means an inactive call. Calls of active or inactive are those of the source. No rule for the calls is given here.

target: Beta-2 adrenergic receptor (Homo sapiens) (UniProt P07550); experiment: ADRB2 activation measured by internalization – cell-based, FAP fluorogen, flow cytometry, cherry pick 1, dose response (AID 588763); details: AM2.2-beta2AR cells, 90 min; series mostly up to 33 µM; activation (receptor internalization): at the top concentration
Sequence (P07550 whole entry, looked up): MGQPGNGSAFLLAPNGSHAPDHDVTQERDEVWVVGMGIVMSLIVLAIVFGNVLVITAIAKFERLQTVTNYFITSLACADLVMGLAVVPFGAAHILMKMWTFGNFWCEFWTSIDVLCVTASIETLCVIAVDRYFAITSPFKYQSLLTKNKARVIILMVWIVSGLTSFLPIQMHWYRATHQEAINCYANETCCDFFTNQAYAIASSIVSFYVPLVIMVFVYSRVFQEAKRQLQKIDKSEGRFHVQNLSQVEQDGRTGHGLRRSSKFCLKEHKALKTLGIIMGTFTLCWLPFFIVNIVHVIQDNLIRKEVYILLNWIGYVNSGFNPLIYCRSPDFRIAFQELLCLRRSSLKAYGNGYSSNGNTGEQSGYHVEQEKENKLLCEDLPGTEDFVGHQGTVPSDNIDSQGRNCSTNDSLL

SMILES	activation (receptor internalization) [%]	outcome
Cc1ccc(OCc2cc(C(=O)NC3CCc4ccccc43)no2)cn1 (stereo not drawn)	-23	–
COC(=O)[C@@H](NC(=O)c1cc(COc2cncc(Cl)c2)on1)c1ccccc1	2.04	–
COc1ccccc1N1CCN(C(=O)CN(C)S(=O)(=O)c2ccc(C)cc2)CC1	50.6	–
CCOc1ccc(NC(=O)Cn2nnc(-c3ccccc3NC(=O)C3CC3)n2)cc1	-7	–
COc1cccc(OC)c1C(=O)Nc1ccc(NC(=O)c2ccco2)cc1	-20	–
CC1CCN(C(C(=O)Nc2ccc3c(c2)OCO3)c2ccccc2)CC1 (stereo not drawn)	6.59	–
COc1cccc(-c2ccc(NC(=O)C3CCCN(Cc4ccccn4)C3)cc2)c1 (stereo not drawn)	11.9	–
COc1cc(CNCCc2ccc(S(N)(=O)=O)cc2)ccc1OCc1ccc(Cl)cc1	46.7	–
COc1ccccc1-c1cc(C(F)(F)F)nc(S(=O)(=O)CCCC(=O)N2CCCCC2C)n1 (stereo not drawn)	91.2	–
CC1CCCN(C(C(=O)Nc2ccc3c(c2)OCO3)c2ccccc2)C1 (stereo not drawn)	35.9	–
O=C(Nc1ccc(NC(=O)c2ccccc2F)cc1)c1cccs1	-0.287	–
O=C(COc1ccc(S(=O)(=O)N2CCOCC2)cc1)Nc1ccc(Br)cc1	-5.92	–
CN(CC(=O)N1CCN(c2ccc(F)cc2)CC1)S(=O)(=O)c1ccc(F)cc1	–	inactive
CCc1ccc(CN(C)C(=O)c2cc(COc3cncc(Cl)c3)on2)cc1	-3.26	–
Cc1cc(S(=O)(=O)N2CCOCC2)ccc1OCC(=O)Nc1ccccc1F	-7.22	–
O=C(Nc1ccc2oc(-c3ccccc3F)nc2c1)c1ccc2c(c1)OCCO2	22.6	–
COCc1ccc(CN2CCCC(C(=O)Nc3ccc(-c4cccc(OC)c4)cc3)C2)o1 (stereo not drawn)	24.9	–

SMILES	activation (receptor internalization) [%]	outcome
Cc1cnn(-c2nc(-c3ccccc3)cc(-c3ccccc3)n2)c1	107	–
N=c1n(CC(=O)c2ccc([N+](=O)[O-])cc2)c2ccccc2n1Cc1ccccc1	101	–
COc1ccc(Cl)c(NC(=O)Cn2nnc(-c3ccccc3N)n2)c1	7.97	–
Fc1ccc(Sc2nc(-c3ccccc3)nnc2C(F)(F)F)cc1	101	–
COc1cccc(-c2ccc(NC(=O)C3CCCN(Cc4cnn(C(C)C)c4)C3)cc2)c1 (stereo not drawn)	28.5	–
O=C(COc1ccc(S(=O)(=O)N2CCOCC2)cc1)Nc1ccccc1F	-2.76	–
NC(=O)CC(NC(=O)c1ccccc1)c1ccc(N2CCN(c3ccccn3)CC2)c([N+](=O)[O-])c1 (stereo not drawn)	14.7	–
CCCC(=O)N1CCN(c2ccc(NC(=O)c3ccc([N+](=O)[O-])o3)cc2Cl)CC1	31	–
COc1ccccc1CCC(=O)Nc1cccc(S(=O)(=O)N2CCCCCC2)c1	6.06	–
CCOc1ccc(CNC(=O)C2CCN(c3nnc(C)c4c(C)n(-c5ccc(C)cc5)nc34)CC2)cc1	65.3	–
COc1ccccc1CNC(=O)CCn1c(=O)[nH]c2ccsc2c1=O	–	inactive
COc1ccc(NC(=O)c2cccc(N3C(=O)c4cccc([N+](=O)[O-])c4C3=O)c2)cc1	1.29	–
COC(=O)c1ccccc1NC(=O)COc1ccc(S(=O)(=O)N2CCCC2)cc1C	6.72	–
Cc1ccc(-c2nc(NC(=O)c3cc(C(C)(C)C)nn3C)sc2C)cc1Cl	14.2	–
COc1ccc(C)cc1S(=O)(=O)N(C)CC(=O)N1CCN(c2ccccc2)CC1	-0.827	–
COc1ccc(C(CCNCc2ccc(OC(C)C)cc2)c2ccccc2OC)cc1 (stereo not drawn)	59.8	–
